An excerpt weighted towards active compounds, which were near 0.92% of everything screened.
CIT2 TOR yeast: modulators of CIT2-GFP expression in yeast, primary screen, S. cerevisiae, GFP fusion, multiplex flow cytometry, MLPCN library; S. cerevisiae CIT2-GFP strain, 3 h; 100 means same as DMSO wells; GFP response vs DMSO, % at 10 µM; 320,000 tested, 0.065% active;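 active = GFP response relative to DMSO above a set limit, near the screen mean plus 3 SD, cut at about 150% in these data; inconclusive = Fewer than 70 cells measured for a yeast strain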;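 also: ratio of well median GFP fluorescence to mean of DMSO wells on the plate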
MEP2-GFP yeast: modulators of MEP2-GFP levels in yeast, primary screen, S. cerevisiae, multiplex flow cytometry, MLPCN library; S. cerevisiae MEP2-GFP strain, 3 h; 100% = DMSO control level; GFP response vs DMSO, % at 10 µM; AID 2016, 2009; 330,000 tested, 0.51% active;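 active = GFP response versus DMSO above a set limit, roughly screen mean plus 3 SD, cut at about 180% in these data; inconclusive = fewer than 70 cells counted for a yeast strain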;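 also: median GFP fluorescence of the barcode-gated MEP2-GFP cells per well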
RPL19A TOR yeast: RPL19A-GFP expression modulators in yeast, primary screen, cell-based, S. cerevisiae, multiplex flow cytometry, MLPCN; S. cerevisiae RPL19A-GFP strain, 3 h; hits give low values; percent response vs DMSO, % at 10 µM; 330,000 tested, 0.3% active; AID 2025, 2009;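 active = percent response vs DMSO below 50%; inconclusive = fewer than 70 events counted for the yeast strain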;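 also: median channel GFP fluorescence of the barcoded RPL19A-GFP strain; ratio of sample median GFP to plate DMSO average so 100% = DMSO; lower means less RPL19A-GFP as with rapamycin TOR inhibition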
LAP4-GFP MLPCN: modulators of LAP4-GFP expression in yeast, primary screen, S. cerevisiae, multiplex flow cytometry, MLPCN library. GFP response vs DMSO, % at 10 µM. 320,000 tested, 0.34% active. 3 h; median GFP as percent of DMSO wells. AID 2023, 2009;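 active = GFP response vs DMSO above a set limit, about the screen mean plus 3 SD, cut at about 150% in these data; inconclusive = under 70 cell events counted for the yeast strain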
AGP1-GFP MLPCN: modulators of AGP1-GFP expression in yeast TOR pathway, primary screen, cell-based, multiplex flow cytometry, S. cerevisiae, MLPCN library; 320,000 tested, 0.02% active; 3 h; GFP as percent of DMSO wells; AID 2066, 2009; GFP response vs DMSO, % at 10 µM;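 active = GFP response relative to DMSO above a set limit, near screen average plus 3 SD, cut at about 150% in these data; inconclusive = fewer than 70 cells counted for the yeast strain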;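 also: median GFP channel fluorescence of the gated AGP1 strain per well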
* marks the source's active call; other numbers are inactive results; [ ] = remark or other dose.

Results for CCOc1ccc(NC(=O)CCC(=O)NNC(=O)COc2ccc(C)cc2Br)cc1 ?
CIT2 TOR yeast: inconclusive; MEP2-GFP yeast: inconclusive; RPL19A TOR yeast: 46*[may fluoresce violet]; LAP4-GFP MLPCN: inconclusive; AGP1-GFP MLPCN: inconclusive

How did CC(=O)c1cc2c(cc1NC(=O)CSc1nc3ccccc3[nH]1)OCO2 do in these assays?
CIT2 TOR yeast: 98; MEP2-GFP yeast: 104; RPL19A TOR yeast: 103; LAP4-GFP MLPCN: 97; AGP1-GFP MLPCN: 104

How did COc1ccc(-n2ncc(C(C)NS(=O)(=O)c3cccs3)c2C)cc1 (stereo unspecified) do in these assays?
CIT2 TOR yeast: 98; MEP2-GFP yeast: 105; RPL19A TOR yeast: 102; LAP4-GFP MLPCN: 91; AGP1-GFP MLPCN: 89

What do the screens show for `Cc1[nH]n(-c2ccccc2)c(=O)c1/C=N/Nc1nncc(-c2ccccc2)n1`?
CIT2 TOR yeast: 89; MEP2-GFP yeast: 113; RPL19A TOR yeast: 89; LAP4-GFP MLPCN: 271*; AGP1-GFP MLPCN: 88

How did O=C(CSc1nc(C2CC2)nc2sc3c(c12)CCCC3)NCc1ccco1 do in these assays?
CIT2 TOR yeast: 108; MEP2-GFP yeast: 109; RPL19A TOR yeast: 100; LAP4-GFP MLPCN: 105; AGP1-GFP MLPCN: 111

What do the screens show for `COc1ccc(-c2nn(-c3ccccc3)cc2/C=N/Nc2ccc(Cl)c(C(=O)O)c2)cc1OC`?
CIT2 TOR yeast: 80; MEP2-GFP yeast: 90; RPL19A TOR yeast: 93; LAP4-GFP MLPCN: 98; AGP1-GFP MLPCN: 92

What do the screens show for `Cc1nc(N2CCN(S(=O)(=O)c3ccccc3C#N)CC2)c2c(-c3cccs3)csc2n1`?
CIT2 TOR yeast: 90; MEP2-GFP yeast: 109; RPL19A TOR yeast: 98; LAP4-GFP MLPCN: 108; AGP1-GFP MLPCN: 111

Results for O=C(/C=C/c1c(F)cccc1Cl)c1ccc(O)cc1 ?
CIT2 TOR yeast: 72; MEP2-GFP yeast: 87; RPL19A TOR yeast: 78; LAP4-GFP MLPCN: 249*; AGP1-GFP MLPCN: 87

What do the screens show for `Cc1c(/C=N\NC(=O)C2COc3ccccc3O2)c2ccccc2n1C` (stereo unspecified)?
CIT2 TOR yeast: 77; MEP2-GFP yeast: 91; RPL19A TOR yeast: 93; LAP4-GFP MLPCN: 97; AGP1-GFP MLPCN: 93

How did CC1CN(C(=O)C2CC2)C(C)CN1C(=O)C1CC1 (stereo unspecified) do in these assays?
CIT2 TOR yeast: 101; MEP2-GFP yeast: 111; RPL19A TOR yeast: 95; LAP4-GFP MLPCN: 93; AGP1-GFP MLPCN: 100

How did CSc1nc(N2CCN(c3ccccc3Cl)CC2)c2ccccc2n1 do in these assays?
CIT2 TOR yeast: 128; MEP2-GFP yeast: 170; RPL19A TOR yeast: 100; LAP4-GFP MLPCN: 154*; AGP1-GFP MLPCN: 100

How did COc1cccc2c1Oc1ncccc1N(C(=O)CCC(=O)NCc1cccc(C)c1)C2 do in these assays?
CIT2 TOR yeast: 103; MEP2-GFP yeast: 148; RPL19A TOR yeast: 38*; LAP4-GFP MLPCN: 89; AGP1-GFP MLPCN: 15

What do the screens show for `Cc1nc(/C=C\C(=O)O)c2cc(C)oc2n1`?
CIT2 TOR yeast: 101; MEP2-GFP yeast: 101; RPL19A TOR yeast: 97; LAP4-GFP MLPCN: 103; AGP1-GFP MLPCN: 100

How did CC(=O)c1ccc(NC(=O)CN(C)CC(=O)Nc2cccc(F)c2)cc1 do in these assays?
CIT2 TOR yeast: 84; MEP2-GFP yeast: 94; RPL19A TOR yeast: 93; LAP4-GFP MLPCN: 91; AGP1-GFP MLPCN: 91

How did COc1ccc(C2C=C(c3ccccc3)Nc3nc(CCCO)nn32)cc1 (stereo unspecified) do in these assays?
CIT2 TOR yeast: inconclusive; MEP2-GFP yeast: 576*[may fluoresce violet]; RPL19A TOR yeast: 44*[may fluoresce violet]; LAP4-GFP MLPCN: 92; AGP1-GFP MLPCN: inconclusive

How did CN(C)C(CNC(=O)c1ccc(S(=O)(=O)Nc2ccccc2)cc1)c1ccco1 (stereo unspecified) do in these assays?
CIT2 TOR yeast: 103; MEP2-GFP yeast: 99; RPL19A TOR yeast: 98; LAP4-GFP MLPCN: 106; AGP1-GFP MLPCN: 108

Results for CCNC(=S)/N=C(\N)Nc1nc(C)c2cc(C)ccc2n1 ?
CIT2 TOR yeast: inconclusive; MEP2-GFP yeast: 87; RPL19A TOR yeast: 46*[may fluoresce violet]; LAP4-GFP MLPCN: 137; AGP1-GFP MLPCN: 22

What do the screens show for `O=C1CCCCC1c1cccc2ccccc12` (stereo unspecified)?
CIT2 TOR yeast: inconclusive; MEP2-GFP yeast: 177*[may fluoresce violet]; RPL19A TOR yeast: 85; LAP4-GFP MLPCN: 77; AGP1-GFP MLPCN: 16

How did O=C(COc1ccc(Br)cc1)Nc1ccccc1N1CCCC1 do in these assays?
CIT2 TOR yeast: inconclusive; MEP2-GFP yeast: 529*[may fluoresce violet]; RPL19A TOR yeast: 79; LAP4-GFP MLPCN: 94; AGP1-GFP MLPCN: 16

How did C[C@H](NC(=O)c1ccco1)C(=O)N1CCCC1 do in these assays?
CIT2 TOR yeast: 89; MEP2-GFP yeast: 92; RPL19A TOR yeast: 93; LAP4-GFP MLPCN: 80; AGP1-GFP MLPCN: 85

Results for O=C(NC(=O)c1ccccc1)Nc1cccc(S(=O)(=O)N2CCCCC2)c1 ?
CIT2 TOR yeast: 104; MEP2-GFP yeast: 110; RPL19A TOR yeast: 102; LAP4-GFP MLPCN: 93; AGP1-GFP MLPCN: 98

How did CCC(=O)C1CCCN(C(=O)c2cccc(OC3CCN(S(C)(=O)=O)CC3)c2)C1 (stereo unspecified) do in these assays?
CIT2 TOR yeast: 106; MEP2-GFP yeast: 133; RPL19A TOR yeast: 116; LAP4-GFP MLPCN: 132; AGP1-GFP MLPCN: 112

Results for CCOc1cc(/C=C2\C(=N)N3N=C(S(=O)(=O)CC)SC3=NC2=O)ccc1OC(=O)c1ccco1 ?
CIT2 TOR yeast: 92; MEP2-GFP yeast: 129; RPL19A TOR yeast: 47*; LAP4-GFP MLPCN: 79; AGP1-GFP MLPCN: 28

How did O=C(COC(=O)/C=C/c1cccc(Cl)c1)NC1CCCC1 do in these assays?
CIT2 TOR yeast: 116; MEP2-GFP yeast: 110; RPL19A TOR yeast: 109; LAP4-GFP MLPCN: 99; AGP1-GFP MLPCN: 113

What do the screens show for `Cc1cc(NC(=O)C2CCCCC2C(=O)O)ccc1NC(=O)c1ccccc1` (stereo unspecified)?
CIT2 TOR yeast: 110; MEP2-GFP yeast: 97; RPL19A TOR yeast: 102; LAP4-GFP MLPCN: 89; AGP1-GFP MLPCN: 99

What do the screens show for `CCOC(=O)C(=CNNc1cccc(Cl)c1)C(=O)OCC`?
CIT2 TOR yeast: 105; MEP2-GFP yeast: 98; RPL19A TOR yeast: 98; LAP4-GFP MLPCN: 154*; AGP1-GFP MLPCN: 103

How did Cc1ccc(NC(=O)C2CCN(S(=O)(=O)c3cccc4nonc34)CC2)cc1 do in these assays?
CIT2 TOR yeast: inconclusive; MEP2-GFP yeast: 297*[may fluoresce violet]; RPL19A TOR yeast: 53; LAP4-GFP MLPCN: 71; AGP1-GFP MLPCN: 16

How did O=c1[nH]c(NCCO)c(N=Cc2ccccc2)c(=O)[nH]1 do in these assays?
CIT2 TOR yeast: inconclusive; MEP2-GFP yeast: 213*[may fluoresce violet]; RPL19A TOR yeast: 64; LAP4-GFP MLPCN: 112; AGP1-GFP MLPCN: inconclusive

Screening data (PubChem BioAssay)
